The supplement of paper PMC8728848
The full list was thinned out, with the strongest signals kept by preference.

Experiments:
Assay in all cases: glycan array binding signal (z-score within array); higher = stronger binding
Details in all cases: glycan notation: IUPAC condensed, linker removed
[1] = molecular target: Fuc(a1-2)Gal(b1-3)GalNAc(b1-3)Gal
Summary of the method: (§1)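 The binding signal is a Z-score computed within each array and averaged over linkers. Arrays of the same protein sequence at different concentrations or buffers were also averaged together. Data originate from 3228 arrays in the Consortium for Functional Glycomics database, kept only where the protein sequence was available.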

[2] = molecular target: Fuc(a1-2)Gal(b1-3)GlcNAc(b1-2)Man(a1-3)[Fuc(a1-2)Gal(b1-3)GlcNAc(b1-2)Man(a1-6)]Man(b1-4)GlcNAc(b1-4)[Fuc(a1-6)]GlcNAc
Summary of the method: as §1

[3] = molecular target: Fuc(a1-2)Gal(b1-4)[Fuc(a1-3)]GlcNAc(b1-3)[Neu5Ac(a2-6)Gal(b1-4)GlcNAc(b1-6)]Gal(b1-4)Glc
Summary of the method: as §1

[4] = molecular target: Fuc(a1-2)Gal6S(b1-4)Glc6S
Summary of the method: as §1

[5] = molecular target: Fuc(a1-2)[Gal(a1-3)]Gal(b1-3)GlcNAc(b1-2)Man(a1-3)[Fuc(a1-2)[Gal(a1-3)]Gal(b1-3)GlcNAc(b1-2)Man(a1-6)]Man(b1-4)GlcNAc(b1-4)GlcNAc
Summary of the method: as §1

[6] = molecular target: Fuc(a1-2)[Gal(a1-3)]Gal(b1-3)GlcNAc(b1-2)Man(a1-3)[Fuc(a1-2)[Gal(a1-3)]Gal(b1-3)GlcNAc(b1-2)Man(a1-6)]Man(b1-4)GlcNAc(b1-4)[Fuc(a1-6)]GlcNAc
Summary of the method: as §1

[7] = molecular target: Fuc(a1-2)[Gal(a1-3)]Gal(b1-4)[Fuc(a1-3)]GlcNAc(b1-3)GalNAc
Summary of the method: as §1

[8] = molecular target: Fuc(a1-2)[GalNAc(a1-3)]Gal(b1-4)Glc
Summary of the method: as §1

[9] = molecular target: Fuc(a1-3)[Gal(b1-4)]GlcNAc
Summary of the method: as §1

[10] = molecular target: Fuc(a1-3)[GalNAc(b1-4)]GlcNAc6S
Summary of the method: as §1

Fuc(b1-3)GlcNAc = molecular target: Fuc(b1-3)GlcNAc
Summary of the method: as §1

[11] = molecular target: Gal(a1-3)Gal(b1-4)GlcNAc(b1-3)GalNAc
Summary of the method: as §1

[12] = molecular target: Gal(a1-3)Gal(b1-4)[Fuc(a1-3)]GlcNAc(b1-2)Man(a1-3)[Gal(a1-3)Gal(b1-4)[Fuc(a1-3)]GlcNAc(b1-2)Man(a1-6)]Man(b1-4)GlcNAc(b1-4)GlcNAc
Summary of the method: as §1

[13] = molecular target: Gal(a1-4)Gal(b1-3)GlcNAc(b1-2)Man(a1-3)[Gal(a1-4)Gal(b1-3)GlcNAc(b1-2)Man(a1-6)]Man(b1-4)GlcNAc(b1-4)GlcNAc
Summary of the method: as §1

[14] = molecular target: Gal(a1-4)Gal(b1-4)GlcNAc(b1-3)Gal(b1-4)Glc
Summary of the method: as §1

Gal(b1-3)Gal(b1-4)GlcNAc = molecular target: Gal(b1-3)Gal(b1-4)GlcNAc
Summary of the method: as §1

Gal(b1-3)GalNAc(b1-3)Gal = molecular target: Gal(b1-3)GalNAc(b1-3)Gal
Summary of the method: as §1

[15] = molecular target: Gal(b1-3)GalNAc(b1-4)Gal(b1-4)Glc
Summary of the method: as §1

Gal(b1-3)GlcNAc(b1-2)Man = molecular target: Gal(b1-3)GlcNAc(b1-2)Man
Summary of the method: as §1

[16] = molecular target: Gal(b1-3)GlcNAc(b1-3)Gal(b1-4)GlcNAc(b1-2)[Gal(b1-3)GlcNAc(b1-3)Gal(b1-4)GlcNAc(b1-6)]Man(a1-6)[Gal(b1-3)GlcNAc(b1-3)Gal(b1-4)GlcNAc(b1-2)Man(a1-3)]Man(b1-4)GlcNAc(b1-4)[Fuc(a1-6)]GlcNAc
Summary of the method: as §1

[17] = molecular target: Gal(b1-3)GlcNAc(b1-3)GalNAc
Summary of the method: as §1

[18] = molecular target: Gal(b1-3)[Neu5Ac(b2-6)]GalNAc
Summary of the method: as §1

[19] = molecular target: Gal(b1-4)GalNAc(b1-3)[Fuc(a1-2)]Gal(b1-4)GlcNAc
Summary of the method: as §1

Gal(b1-4)Glc6S = molecular target: Gal(b1-4)Glc6S
Summary of the method: as §1

[20] = molecular target: Gal(b1-4)GlcNAc(b1-2)[Gal(b1-4)GlcNAc(b1-4)]Man(a1-3)[Gal(b1-4)GlcNAc(b1-2)[Gal(b1-4)GlcNAc(b1-6)]Man(a1-6)]Man(b1-4)GlcNAc(b1-4)GlcNAc
Summary of the method: as §1

[21] = molecular target: Gal(b1-4)GlcNAc(b1-3)Gal(b1-4)GlcNAc(b1-2)Man(a1-3)[Gal(b1-4)GlcNAc(b1-3)Gal(b1-4)GlcNAc(b1-2)Man(a1-6)]Man(b1-4)GlcNAc(b1-4)[Fuc(a1-6)]GlcNAc
Summary of the method: as §1

[22] = molecular target: Gal(b1-4)GlcNAc(b1-3)Gal(b1-4)GlcNAc(b1-3)Gal(b1-4)GlcNAc(b1-3)Gal(b1-4)GlcNAc(b1-3)Gal(b1-4)GlcNAc(b1-2)[Gal(b1-4)GlcNAc(b1-3)Gal(b1-4)GlcNAc(b1-3)Gal(b1-4)GlcNAc(b1-3)Gal(b1-4)GlcNAc(b1-3)Gal(b1-4)GlcNAc(b1-6)]Man(a1-6)[Gal(b1-4)GlcNAc(b1-3)Gal(b1-4)GlcNAc(b1-3)Gal(b1-4)GlcNAc(b1-3)Gal(b1-4)GlcNAc(b1-3)Gal(b1-4)GlcNAc(b1-2)Man(a1-3)]Man(b1-4)GlcNAc(b1-4)[Fuc(a1-6)]GlcNAc
Summary of the method: as §1

B1: FimA-N3 (Actinomyces oris) (protein)
chain: MHHHHHHSSGVDLGTENLYFQSNAGLQGAQFQLYKAKNAYANTCSNEKEGAPIAINGQTTLTTDAQGAIDIKGLFISDSIDGADRDNQVNAMERCYVLVETKAPAGYVLPAGNGAATPVKVKAGEETTDN
**Q.** B1 was tested. Which “glycan array binding signal (z-score)” value [1] did it give?
**A.** The value was 5.62.

**Q.** What about the “glycan array binding signal (z-score)” value [2] of the same binder?
**A.** The value was -0.196.

**Q.** And the “glycan array binding signal (z-score)” value [3]?
**A.** The value was -0.472.

**Q.** What about the “glycan array binding signal (z-score)” value [4] of the same binder?
**A.** Its value is 0.307.

**Q.** And the “glycan array binding signal (z-score)” value [5]?
**A.** Its value is -0.378.

**Q.** And the “glycan array binding signal (z-score)” value [6]?
**A.** Its value is -0.364.

**Q.** And the “glycan array binding signal (z-score)” value [7]?
**A.** Its value is 0.505.

**Q.** What about the “glycan array binding signal (z-score)” value [8] of the same binder?
**A.** The value was -0.493.

**Q.** What about the “glycan array binding signal (z-score)” value [9] of the same binder?
**A.** The value was -0.369.

**Q.** And the “glycan array binding signal (z-score)” value [10]?
**A.** Its value is 4.08.

**Q.** What about the “glycan array binding signal (z-score)” value (Fuc(b1-3)GlcNAc) of the same binder?
**A.** The value was -0.128.

**Q.** And the “glycan array binding signal (z-score)” value [11]?
**A.** Its value is 0.243.

**Q.** And the “glycan array binding signal (z-score)” value [12]?
**A.** The value was -0.667.

**Q.** What about the “glycan array binding signal (z-score)” value [13] of the same binder?
**A.** Its value is -0.264.

**Q.** And the “glycan array binding signal (z-score)” value [14]?
**A.** Its value is -0.388.

**Q.** And the “glycan array binding signal (z-score)” value (Gal(b1-3)Gal(b1-4)GlcNAc)?
**A.** Its value is 0.999.

**Q.** And the “glycan array binding signal (z-score)” value (Gal(b1-3)GalNAc(b1-3)Gal)?
**A.** The value was -0.367.

**Q.** And the “glycan array binding signal (z-score)” value [15]?
**A.** The value was 3.23.

**Q.** What about the “glycan array binding signal (z-score)” value (Gal(b1-3)GlcNAc(b1-2)Man) of the same binder?
**A.** Its value is -0.37.

**Q.** What about the “glycan array binding signal (z-score)” value [16] of the same binder?
**A.** Its value is 2.94.

**Q.** What about the “glycan array binding signal (z-score)” value [17] of the same binder?
**A.** The value was -0.259.

**Q.** What about the “glycan array binding signal (z-score)” value [18] of the same binder?
**A.** The value was -0.563.

**Q.** And the “glycan array binding signal (z-score)” value [19]?
**A.** The value was -0.587.

**Q.** And the “glycan array binding signal (z-score)” value (Gal(b1-4)Glc6S)?
**A.** The value was -0.058.

**Q.** And the “glycan array binding signal (z-score)” value [20]?
**A.** The value was -0.618.

**Q.** And the “glycan array binding signal (z-score)” value [21]?
**A.** The value was -0.021.

**Q.** And the “glycan array binding signal (z-score)” value [22]?
**A.** Its value is 4.26.
